Assay results taken from PubChem BioAssay AID1048 (The Scripps Research Institute Molecular Screening Center, 2008).
The campaign covered roughly 99,000 compounds. About 390 (0.39%) were called active. Only a selection was taken, and actives are over-represented in it overall. A number with no mark means an inactive call. Rule as the data show it: active = TR-FRET ratio above about 2000; inactive = the rest.

experiment: TR-FRET detection interference compounds, artefact control for PPARgamma SRC-3 recruitment agonists, biochemical, TR-FRET ratio (AID 1048); conditions: TR-FRET artefact counter-screen, PPARgamma/SRC-3 format; at 8 µM; stronger effect = higher value

Structure (SMILES)	TR-FRET ratio
Cn1cnnc1Sc1ccc(CN2CCN(C3CCCC3)C(CCO)C2)o1 (centres undefined)	1420
Cc1c(Cl)c([N+](=O)[O-])nn1CC(=O)NCC1CCCO1 (centres undefined)	1690
CC(C)CNC(=O)C(=O)Nc1ccc(N(C)C)cc1	1510
COc1ccc2c(CC(=O)OCC(=O)Nc3ccccc3[N+](=O)[O-])coc2c1	1720
O=C(NNC(=O)c1cc2c(s1)CCCC2)c1ccccc1	1550
COCCn1c(=O)[nH]c(=O)c2cc(C(=O)c3cc(OC)ccc3O)cnc21	1460
CC(=O)Nc1ccc(NC(=O)C(C)n2c3ccccc3c3nc(=O)cc(C)n32)cc1 (centres undefined)	1620
O=[N+]([O-])c1ccccc1SNc1ccccn1	1510
Cc1ccc(C(=O)NCC(=O)O)s1	1560
N/C(Cc1ccc([N+](=O)[O-])cc1)=N\OC(=O)C1CCCCC1	1640
O=C(Nc1ccc([N+](=O)[O-])cc1)C1CC12CCC2 (centres undefined)	1620
COc1ccc(CCNC(=O)COC(=O)C2CCCCC2)cc1	1330
CC(=O)c1ccc(NC(=S)N(Cc2ccccc2)C(C)C2CC2)cc1 (centres undefined)	1760
Cc1ccc(Cl)cc1N1CCN(C(=O)c2cccc3c(=O)c(C)c(-c4ccccc4)oc23)CC1	1350
COc1ccc(C(=O)NNC(=O)c2cc(C)[nH]n2)cc1	1480
COc1cc(CN(C)Cc2nc3cc(C(F)(F)F)ccc3c(=O)[nH]2)ccc1OC(F)F	1340
CC(=O)c1cccc(CN2CCC(CO)(Cc3ccccc3)CC2)c1	1520
Cc1cc(C(=O)CC#N)c(C)n1-c1c(C)n(C)n(-c2ccccc2)c1=O	1450
O=C(CSc1ccc(-c2cccs2)nn1)Nc1ccccc1F	1640
O=c1c2sccc2nc(SCc2cc(=O)n3ccccc3n2)n1-c1ccc(Br)cc1	1730
CCCCOc1ccc(N(CC(=O)NC(C)C)C(=O)CCC(=O)Nc2ccccn2)cc1	1760
CCc1nccn1S(=O)(=O)c1cccc([N+](=O)[O-])c1	1700
COc1ccc(CN2CCCC(CNC(=O)c3ccc(F)cc3)C2)cc1OC (centres undefined)	1700
C/C(N)=C(/C#N)C(=O)COC(=O)c1cc(-c2ccccc2)nc2ccc(Br)cc12	1450
COc1ccc(/C=N/NC(=O)c2ccccc2)cc1OS(=O)(=O)c1ccccc1	1630
O=C(N1CCCCC1)N1CCN(C(=O)N2CCCCC2)CC1	1530
CCN(C(=O)COC(=O)/C=C/c1nc2ccccc2s1)C1CCS(=O)(=O)C1 (centres undefined)	1560
CCC(=O)Nc1sc(C(=O)Nc2ccccc2)c(C)c1C(=O)OC	1430
S=c1[nH]nc(-c2ccccc2)n1/N=C/c1c[nH]c2ccccc12	1470
